PfHsp40 yeast = compounds rescuing yeast from Plasmodium falciparum HSP40 toxicity; growth rescue, % at 12.5 µM; 340,000 tested, 0.68% active; AID 504582; S. cerevisiae expressing PfHsp40, growth rescue, ATP luminescence; in the data active = growth rescue above about 28%, passing the limit was not always enough;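 note: yeast W303a lacking pdr1 and pdr3 grown in galactose medium; growth measured after three days at 30 °C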
PrPC surface inh = cell surface PrPC inhibition, primary TR-FRET screen | TR-FRET read-out | AID 720596 | P04156 | inhibition, % at 13.8 µM | 370,000 tested, 0.43% active; in the data active = inhibition above about 24%
BJeLR lethal = BJeLR cell viability loss; BJeLR (HRASV12) viability, CellTiter-Glo ATP luminescence, 48 h; inhibition, % (no concentration beside the values); 300,000 tested, 0.17% active; in the data active = inhibition above about 50%
PriA SSB inh = blocks PriA binding to SSB C-terminal tail | 430,000 tested, 0.6% active | inhibition, % at 33 µM | AlphaScreen SSBct-PriA binding, biotinylated peptide; in the data active = inhibition mostly above about 37%, no sharp cut-off; inactive = mostly below about 20%
PrP UTR inh = suppresses PrP 5' UTR mRNA reporter expression; cell-based PrP 5' UTR mRNA reporter, plate reader; inhibition, % (test concentration not listed); 340,000 tested, 0.35% active; AID 488862; in the data active = inhibition above about 52%
Yp Topo-I inh = inhibitors of Yersinia pestis topoisomerase I; Y. pestis Topo-I cleavage product accumulation, plate reader; activity, % at 10 µM; 360,000 tested, 0.064% active; in the data active = activity above about 50%, passing the limit was not always enough
Of the large screens only hits and unclear results are named; the others gave an inactive call. Rows were chosen to be rich in hits. Some 1.7% of all compounds tested hit in one or more screens of this group.

CCOc1ccccc1C(=O)NCC[C@H](O)c1ccccc1	PriA SSB inh 43 (no result: PfHsp40 yeast, PrPC surface inh, BJeLR lethal, PrP UTR inh, Yp Topo-I inh)
Nc1nnc(CCS(=O)(=O)c2cc(Cl)ccc2Cl)s1	none
O=C(O)c1ccc(Nc2cc(Cl)c3nonc3c2[N+](=O)[O-])cc1	none
N#CC1=C2SCN(Cc3ccccc3)CN2C(=O)CC1c1ccc2c(c1)OCO2 (stereo not drawn)	none
C[C@H]1c2cccc(O)c2C(O)=C2C(=O)[C@]3(O)C(O)=C(C(N)=O)C(=O)[C@@H](N(C)C)C3[C@@H](O)C21 (stereo partly drawn)	none (no result: PriA SSB inh)
CCCCCn1c(NS(=O)(=O)c2ccc(F)cc2)c(C(=O)OCC)c2nc3ccccc3nc21	PriA SSB inh 55 (no result: PfHsp40 yeast, PrPC surface inh, BJeLR lethal, PrP UTR inh, Yp Topo-I inh)
CCCCN(CCCC)c1ncnc2nc[nH]c12	PfHsp40 yeast 138
C#CCOCCOCCOCCNc1nc(N2CCN(C(=O)C(Cc3cc4ccccc4[nH]3)n3cc(C(N)Cc4ccc(O)cc4)nn3)CC2)nc(N2CCN(C(=O)C(Cc3cc4ccccc4[nH]3)n3cc(C(N)Cc4ccc(O)cc4)nn3)CC2)n1 (stereo not drawn)	PriA SSB inh 39 (no result: PfHsp40 yeast, PrPC surface inh, PrP UTR inh, Yp Topo-I inh)
CCCCn1c(=O)c(C(=O)NCc2ccncc2)c(O)c2ccccc21	PfHsp40 yeast 219
Cc1ccccc1CN(C)CCS(=O)(=O)c1cc(Cl)ccc1Cl	PfHsp40 yeast 61
CCCn1c(=O)c(C(=O)NCCc2ccc(OC)c(OC)c2)c(O)c2ccccc21	PfHsp40 yeast 192
CCn1c(=O)c(C(=O)NNC(=O)c2ccccc2)c(O)c2ccccc21	PfHsp40 yeast 168
OCC1=C[C@@H](O)C2C=CO[C@@H](O[C@@H]3O[C@H](CO)[C@@H](O)[C@H](O)[C@H]3O)C12 (stereo partly drawn)	none (no result: BJeLR lethal)
Cc1cc(NC(=O)Cn2nc(C3CC3)c3cnn(-c4cccc(Cl)c4)c3c2=O)no1	none (no result: PfHsp40 yeast, PrPC surface inh, BJeLR lethal, PrP UTR inh, Yp Topo-I inh)
C#CCOCCOCCOCCNc1nc(N2CCN(C(=O)[C@H](Cc3cc4ccccc4[nH]3)n3cc([C@@H](N)Cc4ccc(O)cc4)nn3)CC2)nc(N2CCN(C(=O)[C@H](Cc3cc4ccccc4[nH]3)n3cc([C@@H](N)CC(C)C)nn3)CC2)n1	none (no result: PrPC surface inh, BJeLR lethal, Yp Topo-I inh)
O=C1c2ccccc2NC(c2ccc(-c3cccc([N+](=O)[O-])c3)o2)N1O (stereo not drawn)	PfHsp40 yeast 233
c1ccc(C2COCCN2)cc1 (stereo not drawn)	none (no result: PfHsp40 yeast, PrPC surface inh, BJeLR lethal, PrP UTR inh, Yp Topo-I inh)
COc1cccc(-c2cc3nc(-c4ccccc4)cc(N4CCCC(O)C4)n3n2)c1 (stereo not drawn)	PfHsp40 yeast 72
CCC(C)(C)c1ccc(OCCCC[n+]2ccccc2)c(C(C)(C)CC)c1	none (no result: BJeLR lethal, PriA SSB inh)
O=C(NCc1cccc(Oc2ccccn2)c1)c1c[nH]c2ccccc12	none (no result: PfHsp40 yeast, PrPC surface inh, BJeLR lethal, PrP UTR inh, Yp Topo-I inh)
CCn1nnc(-c2ccccc2NC(=O)c2cccc(-n3cnnn3)c2)n1	none
CCOC(=O)c1c(SC)[nH]c2c(Cl)cccc2c1=O	PfHsp40 yeast 93
Fc1ccc2nc(Nc3nc4cc5c(cc4s3)OCO5)sc2c1	none
O=C(OCc1ccccc1)c1ccc(NCc2cc(O)ccc2O)cc1	PrPC surface inh 46 (no result: BJeLR lethal)
Cc1cc(NC(=O)c2cc(-c3cccs3)nc3ccccc23)no1	none
CCCCCc1ccc(OCCCC[n+]2cccc(C)c2)c(CCCCC)c1	PfHsp40 yeast 95
COc1ccccc1-c1nnc2sc(-c3ccc(N(C)C)cc3)nn12	BJeLR lethal 53
COC(=O)[C@]1(C)CCC[C@@]2(C)C3CC[C@@]4(C)C[C@]3(CCC21)CC(=O)N4 (stereo partly drawn)	none (no result: BJeLR lethal)
O=C(Nc1ccc2c(c1)OCO2)c1ccc(=O)n(Cc2cccc(F)c2)n1	PriA SSB inh 17 (no result: PfHsp40 yeast, PrPC surface inh, BJeLR lethal, PrP UTR inh, Yp Topo-I inh)
Cc1cccc(OCC(O)Cn2ccnc2C)c1 (stereo not drawn)	Yp Topo-I inh 66
CO[C@@H](CNC(=O)C1(c2ccc(F)cc2)CC1)c1ccc(Cl)s1	none (no result: PfHsp40 yeast, PrPC surface inh, BJeLR lethal, PrP UTR inh, Yp Topo-I inh)
COC(=O)c1ccc(S(=O)(=O)NCC(c2ccsc2)N2CCOCC2)cc1 (stereo not drawn)	none (no result: PfHsp40 yeast, PrPC surface inh, BJeLR lethal, PrP UTR inh, Yp Topo-I inh)
Cc1ccc2[nH]c3c(N4CCN(Cc5ccc6c(c5)OCO6)CC4)ncnc3c2c1	none (no result: PfHsp40 yeast, BJeLR lethal, PriA SSB inh, PrP UTR inh, Yp Topo-I inh)
COc1ccc(S(=O)(=O)NC2CC3CCC2C3)cc1 (stereo not drawn)	PfHsp40 yeast 95
Cc1cc2ccccc2n1CCNC(=O)Nc1cn(C)c2ccccc12	none (no result: PfHsp40 yeast, PrPC surface inh, BJeLR lethal, PrP UTR inh, Yp Topo-I inh)
O=C(O)c1ccc(C2CCCC2)cn1	PriA SSB inh 100 (no result: PfHsp40 yeast, PrPC surface inh, BJeLR lethal, PrP UTR inh, Yp Topo-I inh)
CC(=O)OC1C(=O)OCC23CCC4(C)OC4C2OC2CC(OC(=O)/C=C/C=C/C(=O)OCCC1C)C3(C)C21CO1 (stereo not drawn)	none (no result: PfHsp40 yeast, PrPC surface inh, BJeLR lethal, PrP UTR inh, Yp Topo-I inh)
Cc1nc(-c2ccc(F)cc2)sc1CCNS(=O)(=O)c1ccc(Cl)s1	none (no result: PfHsp40 yeast, PrPC surface inh, BJeLR lethal, PrP UTR inh, Yp Topo-I inh)
O=C(Nc1cccc(-c2cn3cccnc3n2)c1)c1cccc(Br)c1	none (no result: PfHsp40 yeast, PrPC surface inh, BJeLR lethal, PrP UTR inh, Yp Topo-I inh)

Screens from PubChem.
